The source of these data is the supplement of paper PMC4022240.

T1: HaloTag-ATRX ADD domain (163-292)
T1 chain: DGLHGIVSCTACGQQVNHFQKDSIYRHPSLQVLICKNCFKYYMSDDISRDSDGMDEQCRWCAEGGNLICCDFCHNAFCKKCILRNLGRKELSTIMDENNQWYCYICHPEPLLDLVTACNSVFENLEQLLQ

B1: Unmod H1 variant T K P G A S K V A T K T K (peptide)
chain: TKPGASKVATKTK
B2: Unmod H1 variant T K T K A T G A S K K L K (peptide)
chain: TKTKATGASKKLK
B3: Unmod H1 variant S K K S V K T P K K A K K (peptide)
chain: SKKSVKTPKKAKK
B4: Unmod H1 variant S E T A P A A P A A P A P (peptide)
chain: SETAPAAPAAPAP
B5: Unmod H1 variant K T A K P K K A A P K K K (peptide)
chain: KTAKPKKAAPKKK

± gives the standard deviation.

For the first test, the target named is T1, HaloTag-ATRX ADD domain (163-292). The experiment in a line: peptide microarray binding signal (635 nm), min-max normalized on array (fraction of array maximum); higher = stronger binding. Conditions: peptide region: Unmod H1 variant; binder concentration: 50 nM. The method, boiled down: (§1)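 An Axon GenePix 4000B scanned the arrays at 635 nm for signal and at 532 nm to catch misprints. Those arrays held histone 13-mer peptide–cellulose conjugates printed in triplicate on nitrocellulose with a Cy3 tracer, blocked overnight at 4°C and probed for 1 h at 4°C with biotin-labelled HaloTag reader fusions (10 nM to 1 μM) plus streptavidin-Alexa Fluor 647 or with rabbit histone antibodies (1:10,000 to 1:2,000) plus anti-rabbit Alexa 647. Each binding signal is a triplicate-spot mean intensity, scaled min-max within its library.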
On to B1, for which the “peptide microarray binding signal” value amounted to 0.0164 ± 0.00041.

For the molecule B2, the “peptide microarray binding signal” value is 0.032 ± 0.02.

Consider B3, for which the “peptide microarray binding signal” value was determined as 0.0224 ± 0.0075.

Regarding B4, the “peptide microarray binding signal” value came out at 0.0194 ± 0.0011.

Consider B5, for which the “peptide microarray binding signal” value came out at 0.01737 ± 0.0001.

The test is the same for the next values; noted with them: peptide region: Unmod H1 variant; binder concentration: 500 nM.
For the molecule B1, the “peptide microarray binding signal” value amounted to 0.0137 ± 0.0012.

For B2, the “peptide microarray binding signal” value worked out at 0.0136 ± 0.00069.

Regarding B3, the “peptide microarray binding signal” value was determined as 0.00633 ± 9.9e-05.

For B4, the “peptide microarray binding signal” value came out at 0.00995 ± 0.00098.

Consider B5, for which the “peptide microarray binding signal” value was 0.00729 ± 0.00021.

Another test concerns the target HaloTag-ING2 PHD (mouse Ing2 200-280). The description is as above. Conditions: peptide region: Unmod H1 variant; binder concentration: 10 nM. An outline of the steps: as §1
In the case of B1, the “peptide microarray binding signal” value was 0.00215 ± 5e-05.

Regarding B2, the “peptide microarray binding signal” value turned out to be 0.00257 ± 9.1e-05.

As for B3, the “peptide microarray binding signal” value came out at 0.00113 ± 3.2e-05.

Regarding B4, the “peptide microarray binding signal” value was determined as 0.00394 ± 0.0003.

Turning to B5, the “peptide microarray binding signal” value is 0.00203 ± 5.4e-05.

The test is the same for the next values; noted with them: peptide region: Unmod H1 variant; binder concentration: 100 nM.
Consider B1, for which the “peptide microarray binding signal” value was determined as 0.00694 ± 0.00026.

For B2, the “peptide microarray binding signal” value was found to be 0.00829 ± 0.00095.

With B3, the “peptide microarray binding signal” value was found to be 0.00206 ± 0.00011.

As to B4, the “peptide microarray binding signal” value turned out to be 0.00418 ± 0.00041.

With B5, the “peptide microarray binding signal” value was found to be 0.00532 ± 0.00022.

A further test addresses anti-H3K4me3 antibody ab8580. The description is as above. Conditions: peptide region: Unmod H1 variant; binder concentration: 1:2,000 dilution. The method, boiled down:
as §1
Take B1: the “peptide microarray binding signal” value was determined as 0.00117 ± 0.00015.

As for B2, the “peptide microarray binding signal” value is 0.000642 ± 2.2e-05.

Take B3: the “peptide microarray binding signal” value was found to be 0.000359 ± 9.7e-06.

Turning to B4, the “peptide microarray binding signal” value came out at 0.00274 ± 0.001.

B5: the “peptide microarray binding signal” value is 0.000755 ± 3e-05.

Staying with this test, now noted: peptide region: Unmod H1 variant; binder concentration: 1:10,000 dilution.
With B1, the “peptide microarray binding signal” value came to 0.00097 ± 9.9e-06.

As to B2, the “peptide microarray binding signal” value stood at 0.001027 ± 1e-05.

On to B3, for which the “peptide microarray binding signal” value is 0.000628 ± 6.7e-06.

Take B4: the “peptide microarray binding signal” value is 0.00337 ± 0.00036.

With B5, the “peptide microarray binding signal” value came to 0.000913 ± 1.6e-05.

A further test deals with anti-H3K9me3 antibody ab8898. The description is as above. Conditions: peptide region: Unmod H1 variant; binder concentration: 1:2,000 dilution. The method, boiled down: as §1
On to B1, for which the “peptide microarray binding signal” value came to 0.000302 ± 6.2e-06.

For B2, the “peptide microarray binding signal” value was determined as 0.000181.

For the molecule B3, the “peptide microarray binding signal” value came to 0.000121 ± 1.3e-06.

As to B4, the “peptide microarray binding signal” value was determined as 0.00159 ± 8.6e-05.

As to B5, the “peptide microarray binding signal” value turned out to be 0.000121 ± 1.3e-06.

The test is the same for the next values; noted with them: peptide region: Unmod H1 variant; binder concentration: 1:10,000 dilution.
B1: the “peptide microarray binding signal” value was determined as 0.000692 ± 7.3e-06.

B2: the “peptide microarray binding signal” value was found to be 0.000519 ± 5.6e-06.

On to B3, for which the “peptide microarray binding signal” value is 0.000577 ± 6.2e-06.

As for B4, the “peptide microarray binding signal” value was found to be 0.00167 ± 2.8e-05.

For the molecule B5, the “peptide microarray binding signal” value worked out at 0.000577 ± 6.2e-06.
